Bioassay records: PubChem, National Center for Advancing Translational Sciences (NCATS)
Compounds with a hit are over-represented: about 20% of the library has one in this group of screens.
Shiga toxin inh = Shiga toxin inhibition | inhibition, % at 38.7 µM | 9.2% of 290,000 active | Vero cells, Shiga toxin protein synthesis inhibition reporter; in the data active = inhibition mostly above about 28%, no sharp cut-off; inactive = mostly below about 43%
Cycloheximide cs = affects cycloheximide protein synthesis inhibition readout, counter-screen | cell reporter, cycloheximide protein synthesis inhibition counterscreen | max response, % | 12% of 300,000 active; in the data active = max response mostly above about 13%, no sharp cut-off; inactive = mostly below about 14%; also: read at 38.3 µM for the half of the compounds with a filed dose
HCMV inh = human cytomegalovirus inhibition; HFF cells, HCMV-luciferase reporter, 72 h; stronger effect = lower value; activity change, negative = inhibition, % at 57.5 µM; 4.5% of 410,000 active; in the data active = activity change below about -60%; inconclusive = no clear call, values can overlap the other calls; inactive = above about -39%
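Human foreskin fibroblasts infected with luciferase-reporter HCMV at MOI 1 PFU/cell, compounds at two doses. Luciferase measured 72 h post infection; normalized to buffer-only basal and Salinomycin (10uM) controls.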
Pf growth 96h = P. falciparum growth inhibition at 96 hours | P. falciparum luciferase reporter growth, 96 h | 6.9% of 320,000 active | Potency, µM (series often up to 28.7 µM), actives largely listed as inhibitors | AID 504834
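Delayed-death screen, second-generation endpoint: infected erythrocytes, 2% hematocrit, 0.05% parasitemia final; 96 hours at 37 C, 5% CO2; luciferase detection reagent; luminescence decrease equals reduced growth.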
Pf growth 48h = inhibits P. falciparum growth in the first generation, 48 h; AID 504832; P. falciparum luciferase growth in erythrocytes, 48 h; 5.9% of 310,000 active; Potency, µM (series often up to 28.7 µM), actives largely listed as inhibitors
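A one-generation exposure of luciferase-tagged malaria parasites in RPMI 1640/Albumax erythrocyte culture, 37 C and 5% CO2. Inhibition is inferred from decreased luminescence after adding detection reagent.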
A number is an active result. Unless noted, calls follow the shape of the dose curve; as a rule, active = well fitted inhibition curve with a large enough effect; inconclusive = small, poorly fitted or top-dose-only effect, or another doubt; inactive = no such curve, though single readings can be large or run the other way.

CCc1ccc2c(c1)NC(=O)C2(C)Cc1ccccc1Cl (centres undefined) was read as HCMV inh inactive.
`COCC1CCCN(Cc2nc(Cc3ccccc3)no2)C1` (centres undefined) gave Shiga toxin inh inactive, Cycloheximide cs inactive, HCMV inh inactive, Pf growth 96h inactive and Pf growth 48h inactive.
For Cc1c(C(=O)NCc2ccco2)sc2nc(-c3ccccc3)cn12 the results were Shiga toxin inh 66, Cycloheximide cs 54, HCMV inh inactive, Pf growth 96h inconclusive and Pf growth 48h inconclusive.
Screening O=S(=O)(Nc1ccc(NS(=O)(=O)c2ccccc2)cc1)c1ccccc1 returned HCMV inh inactive.
For CCCN=Cc1ccc(O)cc1 the results were Shiga toxin inh inactive, Cycloheximide cs inactive, HCMV inh inactive, Pf growth 96h inactive and Pf growth 48h inactive.
Screening COCC(C)n1c(SCC(=O)NC(=O)NC2CCCC2)nc2ccccc2c1=O (centres undefined) returned HCMV inh inactive, Pf growth 96h inconclusive and Pf growth 48h 13µM.
O=C(NCCc1cccs1)c1ccc(Cn2c(SCc3cccc(F)c3)nc3cccnc32)cc1 was read as HCMV inh inactive.
Screening CCOc1ncccc1C(=O)OCC(=O)NCCc1ccc(S(N)(=O)=O)cc1 returned HCMV inh inactive, Pf growth 96h inactive and Pf growth 48h inactive.
Screening Cc1cccc(CCN2C(Nc3ccccc3)=NC[C@@H]2CC(C)C)c1 returned HCMV inh inconclusive, Pf growth 96h inconclusive and Pf growth 48h 10µM.
Screening CCOc1ccc(CNC(=S)Nc2ccccc2)cc1Cl returned Shiga toxin inh inactive, Cycloheximide cs inactive, HCMV inh inactive, Pf growth 96h inactive and Pf growth 48h inconclusive.
`COc1cc(OC)cc(-c2cc3nc(C)c(CCC(=O)NC(C)CCc4ccco4)c(C)n3n2)c1` (centres undefined) gave Shiga toxin inh inactive, Cycloheximide cs inactive, HCMV inh inactive, Pf growth 96h inactive and Pf growth 48h 9.3µM.
`CCCCCC(=O)Nc1cccc(C2=NOC3(C2)C[C@H](C(N)=O)N(C(=O)c2ccccc2C(=O)c2ccccc2)C3)c1` (some centres undefined) gave Shiga toxin inh inactive, Cycloheximide cs inactive, HCMV inh inactive, Pf growth 96h inconclusive and Pf growth 48h 9.28µM.
`COC(=O)C(C(=O)OC)C1CCCCC1NS(=O)(=O)c1ccc(C)cc1` (centres undefined) gave HCMV inh inactive.
COc1cccc(-c2nc(-c3ccc(-c4ccccc4)nc3OC)no2)c1 was read as HCMV inh inactive.
Screening O=C(CCc1ccccc1)Nc1ccc(NC(=O)c2ccco2)cc1 returned Shiga toxin inh inactive, Cycloheximide cs inactive, HCMV inh inactive, Pf growth 96h inactive and Pf growth 48h inactive.
Screening COc1ccc(CNC(=O)CN2C(=O)CCn3nc(-c4cn(C)c5ccccc45)cc32)cc1 returned HCMV inh inactive.
CSCCC(=O)N1CCCC(CNC(=O)c2ccc(-c3ccccc3)cc2)C1 (centres undefined) was read as Shiga toxin inh inactive, Cycloheximide cs inactive, HCMV inh inactive, Pf growth 96h inconclusive and Pf growth 48h inactive.
Cc1ccccc1-n1cnc2cc(NCc3cccs3)ccc21 was read as Shiga toxin inh inactive, Cycloheximide cs inactive, HCMV inh inactive, Pf growth 96h inconclusive and Pf growth 48h inconclusive.
`Cc1ccc(-n2ncc(C(=O)NCCN3CCC(Cc4ccccc4)CC3)c2C2CCN(C(=O)OC(C)(C)C)CC2)cc1` gave HCMV inh active.
`CCOC(=O)C(/C=C(\C#N)C(=O)OCC)=C(/N)N1CCN(c2ccccc2)CC1` gave Shiga toxin inh inactive, Cycloheximide cs inactive, HCMV inh inactive and Pf growth 48h inactive.
COc1ccc(NC(=O)c2c(NC(=O)c3cccc(C)c3)sc3c2CCC3)cc1 was read as HCMV inh inactive.
O=C(Nc1ccc(OCC(F)(F)C(F)F)cc1)c1ccncc1 was read as Shiga toxin inh inactive, Cycloheximide cs inactive, HCMV inh -63, Pf growth 96h inactive and Pf growth 48h inactive.
`COc1ccc(-c2coc3c(C(=O)N4CCN(C)CC4)cccc23)c(C)c1` gave HCMV inh inactive.
For CCOC(=O)C1=CC[C@]2(C)c3c(c4ccccc4n3C)C(=O)C1N2C the results were HCMV inh inactive, Pf growth 96h inconclusive and Pf growth 48h 13.1µM.
For O=C(O)c1cccnc1SCC(=O)N1CCCc2ccccc21 the results were Shiga toxin inh 99, Cycloheximide cs 47, HCMV inh inactive, Pf growth 96h inactive and Pf growth 48h inactive.
CCOc1cccc2cc(C(=O)NCc3ccc(F)cc3)c(=N)oc12 was read as Shiga toxin inh inactive, Cycloheximide cs inactive, HCMV inh inactive, Pf growth 96h inconclusive and Pf growth 48h inactive.
`CN(C)/C=N/c1c(C#N)cnn1-c1nc2ccccc2s1` gave Shiga toxin inh 87, Cycloheximide cs 44, HCMV inh inconclusive, Pf growth 96h inactive and Pf growth 48h inactive.
C[C@H](NC(N)=O)C(=O)N1CCN(S(=O)(=O)c2ccc3ccccc3c2)CC1 was read as Shiga toxin inh inactive, Cycloheximide cs inactive, HCMV inh inactive, Pf growth 96h inactive and Pf growth 48h inactive.
`O=C1CCCN1CC1CCN(Cc2nc(CC3CC3)no2)CC1` gave Shiga toxin inh 47.5, Cycloheximide cs inactive, HCMV inh inactive, Pf growth 96h inconclusive and Pf growth 48h inconclusive.
For N/C(=N\OC(=O)c1cccs1)c1cccc(Br)c1 the results were Shiga toxin inh 78, Cycloheximide cs 39, HCMV inh inactive, Pf growth 96h inactive and Pf growth 48h inactive.
Screening COc1ccc(N(C)C(=O)c2nc(-c3cccc(F)c3)n3c2CCCCC3)c(OC)c1 returned HCMV inh inactive.
Screening COc1ccccc1OCCNC(=O)c1ccc(C)o1 returned HCMV inh inactive, Pf growth 96h inactive and Pf growth 48h inactive.
Cc1ccc(Oc2cc(C)nc(-c3ccccc3O)n2)cc1 was read as Shiga toxin inh inactive, Cycloheximide cs 37, HCMV inh inactive, Pf growth 96h inconclusive and Pf growth 48h inactive.
COc1ccccc1-c1oc2ccccc2c1C#CC1(N)CCCCC1 was read as HCMV inh inactive, Pf growth 96h 3.29µM and Pf growth 48h 8.28µM.
CC(=O)c1ccc(Nc2ccc([N+](=O)[O-])c3nonc23)cc1 was read as Cycloheximide cs 21, HCMV inh inactive, Pf growth 96h inactive and Pf growth 48h inactive.
For COc1cccc(NC(=S)N2CCn3cccc3C2c2cccnc2)c1 (centres undefined) the results were Shiga toxin inh 33.2, Cycloheximide cs inactive, HCMV inh inactive, Pf growth 96h inactive and Pf growth 48h inconclusive.
CCN1C(=O)CC(N2CCN(c3ccc(C(=O)c4ccccc4)cc3)CC2)C1=O (centres undefined) was read as Shiga toxin inh 106, Cycloheximide cs 64, HCMV inh inactive and Pf growth 48h inconclusive.
